The target of test [1] is Cellular tumor antigen p53 (Homo sapiens) (UniProt P04637). Briefly: Primary qHTS for small molecule compounds that upregulate eGFP-tagged delta133p53alpha (in N-terminal) cells. (AID 2060322). Further: nearly all actives have a fitted effect of over 75% in size. Further: potency means the concentration at half of the fitted maximal effect.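 On activation: series mostly up to about 56 µM; 0% = DMSO vehicle and 100% = reference activator.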 The conditions noted are these: NCI-H358 eGFP-delta133p53alpha fluorescence, 24 h; activation: active compounds read high. The method in brief:
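NCI-H358 cells pre-induced 24 h with 10 ng/ml doxycycline to express N-terminal eGFP-delta133p53alpha, then dosed 24 h at 37C without doxycycline; fixed, Hoechst-stained, GFP intensity by laser scanning cytometry, normalized to DMSO (0%) and 57.5 uM 5-azacytidine (100%).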
(Quantitative high-throughput screening tests each substance at several concentrations.)

For test [2], the target named is Aldehyde dehydrogenase, mitochondrial (Homo sapiens) (UniProt P05091). The experiment in a line: qHTS for Inhibitors of the Aldehyde Dehydrogenase Family (ALDH2) Primary screen (AID 2061308).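 Further: plate controls were vehicle for no effect and reference inhibitor for full effect; nearly all actives have a fitted effect of over 55% in size.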
The target of test [3] is Retinaldehyde dehydrogenase 3 (Homo sapiens) (UniProt P47895). Briefly: qHTS for Inhibitors of the Aldehyde Dehydrogenase Family (ALDH1A3) Primary screen (AID 2061315).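 Further: plate controls were DMSO vehicle for no effect and reference inhibitor for full effect.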

Records with an inconclusive call do not appear. Unmarked numbers belong to inactive results. Activity calls are given as the source filed them. The call rests on the fitted dose curve; in most records, active means well fitted curve in the direction sought with a large enough effect; inconclusive means small, poorly fitted or top-dose-only effect, or another doubt; inactive means no such curve, though single readings can be large; an effect the other way counts as inactive or inconclusive.

Sequence of Cellular tumor antigen p53 (Homo sapiens) (P04637 whole entry, looked up): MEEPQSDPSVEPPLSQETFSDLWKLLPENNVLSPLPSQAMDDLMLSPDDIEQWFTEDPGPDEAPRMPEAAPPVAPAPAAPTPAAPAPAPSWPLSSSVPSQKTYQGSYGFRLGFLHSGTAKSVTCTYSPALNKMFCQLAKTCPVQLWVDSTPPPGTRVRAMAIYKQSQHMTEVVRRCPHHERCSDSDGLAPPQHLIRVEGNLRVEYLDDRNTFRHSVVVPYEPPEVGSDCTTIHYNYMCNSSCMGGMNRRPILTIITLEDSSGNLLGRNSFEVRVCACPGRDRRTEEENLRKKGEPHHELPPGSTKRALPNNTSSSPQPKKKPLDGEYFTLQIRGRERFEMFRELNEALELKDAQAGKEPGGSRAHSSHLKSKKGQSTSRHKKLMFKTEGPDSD

Turning to `COC1=Cc2c(nc3n(c2=O)C(C)C(=O)NC3(O)C(C)C)OC=C1` (stereo unspecified), the activation in test [1] was -17.6%. Besides, the Potency result in test [2] and in test [3] was “inactive” each time.
Regarding `CC(O)/C=C/C1(O)C(C)C(O)C(O[C@@H]2O[C@H](CO)[C@@H](O)[C@H](O)[C@H]2O)CC1(C)C` (stereo partly specified), in test [1], the activation is -14.3%. The Potency entry in test [2] and in test [3] was “inactive” throughout.
As to `CCC/C=C/C(=O)O[C@H]1CC(C)(C)CC2[C@@]13[C@H](O)C[C@]1(C)[C@@]2(CCC2[C@@]4(C)CC[C@H](O[C@@H]5O[C@H](C(=O)O)[C@@H](O)[C@H](O[C@@H]6O[C@H](CO)[C@H](O)[C@H](O)[C@H]6O[C@@H]6O[C@@H](C)[C@H](O)[C@@H](O)[C@H]6O[C@@H]6OC[C@](O)(CO)[C@H]6O)[C@H]5O[C@@H]5O[C@H](CO)[C@H](O)[C@H](O)[C@H]5O)C(C)(C)C4CC[C@]21C)O[C@H]3O` (stereo partly specified), the activation in test [1] is -12.5%. Moreover, the activity change, negative = inhibition in test [2] was 11.6% [at 11.2 µM]; in test [3] it was 11% [at 11.2 µM].
As for `COCCCNC(=O)c1ccc(Cn2c(=O)c3ccccc3n(Cc3ccc(C(C)C)cc3)c2=O)cc1`, the activation in test [1] was 7%. The Potency entry in test [2] and in test [3] was “inactive” throughout.
On to `CC(=O)O[C@@H]1C[C@@]23C[C@@]24CC[C@H](O[C@@H]2OC[C@H](O)[C@H](O)[C@H]2O)C(C)(C)[C@@H]4CC[C@H]3[C@]2(C)[C@@H](O)C34O[C@H](C[C@@H](C)[C@@H]3[C@@]12C)[C@@H](C(C)(C)O)O4`, for which the Potency in test [1] was 3.79 µM (active). Besides, the Potency entry in test [2] and in test [3] was “inactive” throughout.
With `CC1(C)C2CC=C(COC3OC(COC4OCC(O)(CO)C4O)C(O)C(O)C3O)C1C2` (stereo unspecified), the activation in test [1] is 18.3%. For the same compound, the Potency entry in test [2] and in test [3] was “inactive” throughout.
As for `C[C@@H](Oc1cc(-n2cnc3ccc(OC4CCN(C)CC4)cc32)sc1C(N)=O)c1ccccc1C(F)(F)F`, the Potency in test [1] is 4.78 µM (active). The Potency result in test [2] and in test [3] was “inactive” in each case.
With `CC(C)COc1ccc(CNC(=O)N(Cc2ccc(F)cc2)C2CCN(C)CC2)cc1`, in test [1], the activation was -15.7%. Besides, the Potency result in test [2] and in test [3] was “inactive” in each case.
Take `CN1CCc2cc3c(cc2C(=O)Cc2cc4c(cc2C1)OCO4)OCO3`: in test [1], the activation was -8.04%. Besides, the Potency entry in test [2] and in test [3] was “inactive” throughout.
Consider `CO[C@@H]1[C@]2(O)C(=O)N3/C=C\C(C)(C)c4[nH]c5ccccc5c4/C=C\3C(=O)N2[C@]23[C@H](CO)C(C)(C)N2c2ccccc2[C@]13O`, for which the activation in test [1] was 8.4%. Moreover, the Potency entry in test [2] and in test [3] was “inactive” throughout.
Consider `C[C@@H]1O[C@@H](O[C@H]2[C@H](O[C@H]3[C@H](O)[C@@H](C(=O)O)O[C@@H](O[C@H]4CC[C@@]5(C)C(CC[C@]6(C)C5CC[C@]57OC[C@@]8(CCC(C)(C)CC85)[C@H](O)C[C@]76C)C4(C)C)[C@@H]3O[C@@H]3O[C@H](CO)[C@@H](O[C@@H]4OC[C@@H](O)[C@H](O)[C@H]4O)[C@H](O)[C@H]3O)O[C@H](CO)[C@H](O)[C@@H]2O)[C@H](O)[C@H](O)[C@H]1O` (stereo partly specified), for which, in test [1], the activation was -6.87%. The activity change, negative = inhibition is 5.88% [at 11.2 µM] in test [2] and -5.39% [at 11.2 µM] in test [3].
Turning to `CC(=O)OCC1(O)CCC2C(COC3OC(CO)C(O)C(O)C3OC(=O)/C=C/c3ccc(O)cc3)=COC(OC(=O)CC(C)C)C21` (stereo unspecified), in test [1], the activation was 11.5%. In addition, the Potency entry in test [2] and in test [3] was “inactive” in each case.
Consider `C/C=C(/C)C(=O)O[C@@H]1C[C@@H](OC(=O)/C(C)=C\C)[C@@]2(C)C3C(=O)C=C(C)C2C3C1(C)C`, for which, in test [1], the activation is -3.57%. In addition, the Potency result in test [2] and in test [3] was “inactive” in each case.
For the compound `C[C@H](NC(c1cccc(C[P+](=O)O)c1)[C@H](C)O)c1ccc(Cl)c(Cl)c1` (stereo partly specified), the activation in test [1] is 9%. In addition, the Potency entry in test [2] and in test [3] was “inactive” throughout.
Regarding `COc1ccc(CNC(=O)c2sc3nc(C)cc(C)c3c2N)cc1`, the activation in test [1] is -8.11%. The Potency result in test [2] and in test [3] was “inactive” each time.
Regarding `CS(=O)(=O)c1ccc([C@H](CC2CCCC2)C(=O)Nc2nccs2)cc1`, the activation in test [1] is -11.6%. Further, the Potency result in test [2] and in test [3] was “inactive” each time.
For the compound `CC(=O)O[C@H]1[C@H](O[C@H]2[C@@H]3C=CO[C@@H](O[C@@H]4O[C@H](CO)[C@@H](O)[C@H](O)[C@H]4O)[C@@H]3[C@@]3(CO)O[C@@H]23)O[C@@H](C)[C@H](OC(=O)/C=C/c2ccccc2)[C@H]1OC(=O)/C=C/c1ccccc1`, the activation in test [1] was -7.63%. Also, the Potency entry in test [2] and in test [3] was “inactive” each time.
In the case of `CCC(C)/C=C(C)/C=C/C1=CC2=C(Cl)C(=O)C(C)(OC(C)=O)C(=O)C2=CN1C(CCCN=C(N)N)C(=O)O` (stereo unspecified), the activation in test [1] is 16%. In addition, the Potency entry in test [2] and in test [3] was “inactive” in each case.
Take `C/C=C\NC(=O)C1NC(=O)C(CC(N)=O)NC(=O)C(NC(=O)C(=O)C(C)CC)Cc2ccc(O)c(c2)-c2cccc3c2NC(=O)C3(O)C1O` (stereo unspecified): the activation in test [1] was 3.82%. For the same compound, the Potency result in test [2] and in test [3] was “inactive” throughout.
In the case of `CC(C)(C)c1ccc(NC(=O)N2CCN(c3ncccc3Cl)CC2)cc1`, the activation in test [1] was -11.5%. For the same compound, the Potency result in test [2] and in test [3] was “inactive” throughout.
In the case of `CC(C)C1C(OC(=O)/C=C/c2ccccc2)CC2(C)OC2CCC2(C)OC2C1O` (stereo unspecified), in test [1], the activation is -0.763%. Moreover, the Potency result in test [2] and in test [3] was “inactive” in each case.
Consider `COc1ccc2c(c1)OC[C@]1(O)c3cc4c(cc3O[C@H]21)OCO4`, for which, in test [1], the activation is -2.68%. The Potency entry in test [2] and in test [3] was “inactive” each time.

The values are drawn from PubChem BioAssay (NCATS).
